Where “and” joins values, the source holds several entries; their conditions need not be identical. Equal values may be shown once. This is part of a sample that, as a whole, favours compounds with a hit. Of some 83,000 tested, about 20% had one in any assay.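 Compound tested at a single concentration for 48 hours in 96-well plates; a percent growth value below 10 was scored as active.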 Unmarked numbers belong to inactive results. Calls of active or inactive are those of the source.

For this assay, the system named is SN12C renal. Nature of the assay: NCI-60 one-dose screen, 48 h (100 = growth as untreated, 0 = no growth, -100 = all killed). The note with it: 10 µM unless noted. The protocol:
Growth inhibition of the SN12C human tumor cell line is measured as a screen for anti-cancer activity. Cells are grown in 96 well plates and exposed to the test compound for 48 hours. Compounds are tested at a single concentration, which is 10^-5 M for most compounds. The reported endpoint is percent growth (GI% or GIPRCNT), where numbers from 0 - 100% represent growth inhibition, and numbers from -100% - 0 represent cell death. For example, a value of 40 represents 60% growth inhibition. A value of 0 means no net growth occurred over the course of the experiment. A value of -40 indicates 40% of cells at the beginning of the experiment died by the end of the experiment. A value of -100 means all cells are dead at the end of the experiment.
NCI-60 Human Tumor Cell Lines Screen was performed using the standard one-dose NCI protocol, which is described in more detail at https://dtp.cancer.gov/discovery_development/nci-60/default.htm.
Compounds with GIPRCNT values below 10 were considered active. Activity score was based on GIPRCNT using the following formula: […]
Score is 0 for GIPRCNT values of 100 or above, 50 for GIPRCNT values of 0, and 100 for GIPRCNT values of -100.
Turning to `Cc1ccc2c(c1)nc(-c1ccccc1)n2CC(=O)N=Nc1c(O)[nH]c2ccc(Cl)cc12`, the growth is -77.9% (active). As for `Cc1[nH]nc2ccc3nc(-c4cn[nH]c4C(F)(F)F)c4c(c3c12)CCCC4`, the figure is -22.4% (active). To `Clc1ccc(Nc2nnc(-c3c[nH]c4ccccc34)o2)cc1` belongs 53.6%; to `CN1C(=O)C2(C(C#N)=C(c3ccc(Cl)cc3)Nc3c2c(-c2ccccc2)nn3-c2ccccc2)c2ccccc21` (stereo not given), 86.3%. Take `COc1ccc2c(c1)C(=O)N(C)C2C1c2c(cc3c(c2OC)OCO3)CCN1C` (stereo not given): the growth is 76.9%. With `CN(C)c1nc(NCCNS(=O)(=O)c2ccc(C(=O)/C=C/c3ccccc3)cc2)nc(N2CCOCC2)n1`, the growth was 79.8%. Take `Cc1cc(C)c2[nH]c(=O)c(C(c3nnnn3Cc3ccc4c(c3)OCO4)N3CCN(C)CC3)cc2c1` (stereo not given): the growth is 108%. To `Cn1cc(-c2cc(N)n3nc(-c4c[nH]c5ccccc45)cc3n2)c2cc(Cl)ccc21` belongs -81.2% (active); to `CC(=O)Nc1cccc(-n2c(COc3ccc(I)cc3)nc3ccccc32)c1`, 95.7% and 111%. To `CCCCCCCCc1ccc(C(=O)Nc2ccc(C)cc2C(=O)O)cc1` belongs 89.5%; to `Cn1cc(-c2cc(N)n3nc(-c4c[nH]c5ccccc45)cc3n2)c2ccccc21`, -85.5% (active); to `COc1ccc(-c2nc3ccccc3n2CC(=O)N=Nc2c(O)[nH]c3ccc(OC)cc23)cc1`, 58.7%.

On to `COc1ccc(-c2nc3ccc(-c4nnc(SCc5ccccc5)o4)cc3[nH]2)cc1OC`, for which the growth is -2.42% (active).

`OCCn1cc(-c2nc3ccc4[nH]ncc4c3c3c2CCCC3)cn1`: the growth was 36.7%. As for `COc1ccc2oc(=O)c(-c3csc(N/N=C(\C)c4cc(OC)c(OC)c(OC)c4)n3)cc2c1`, the figure is 80.5%; as for `Cc1ccc(S(=O)(=O)N(CCn2ccnc2[N+](=O)[O-])CCn2ccnc2[N+](=O)[O-])cc1`, 105%.

As to `O=C1Nc2cc(-c3ccc(NS(=O)(=O)c4ccc(C(F)(F)F)cc4)cc3)ccc2/C1=C/c1ccc[nH]1`, the growth is 4.64% (active). On to `Cc1ccc2nc(COc3ccc(C(=O)NNC(=O)Nc4ccc(Cl)c(C(F)(F)F)c4)cc3)[nH]c2c1`, for which the growth is 38.7%. To `CCCCNc1ccc2c3c(cccc13)C(=O)N(c1cccc(-c3nn(-c4ccccc4)cc3-c3nc4ccccc4s3)c1)C2=O` belongs 101%; to `COc1ccc2c(c1)C(Sc1ccc(Cl)cc1)c1c(nc(N)c(C#N)c1N)O2` (stereo not given), 55.7%. As for `CCOc1ccccc1[C@H]1C(C(=O)c2ccc(Cl)cc2)C2(N[C@@H]1c1ccccc1)C(=O)Nc1ccc(Cl)cc12` (stereo not given in full), the figure is -57.3% (active); as for `O=C1NC(=NC23CC4CC(CC(C4)C2)C3)N/C1=C\c1ccc2ncccc2c1`, -2.27% (active); as for `O=C(CSc1nc2sc3c(c2c(=O)n1-c1ccc(Cl)cc1)CCCC3)NNC(=O)c1ccc(Br)cc1`, 46%.

As for `COc1ccc(-c2cc(C(=O)Oc3ccc(C=O)cc3OC)nn2-c2ccc(S(C)(=O)=O)cc2)cc1`, the growth was 90.7%.

Take `CCOC(=O)c1ccc(NC(=S)NC(=O)c2ccc(NC(=O)C(C)C)cc2OC)cc1`: the growth is 73.8%. To `C[C@@H]1[C@H]2C[C@@H](C[C@H]1NCc1nc3ccccc3n1C1CCCCCC1)C2(C)C` belongs 39.8%; to `Nc1nc(-c2ccccc2)c(N=Nc2ccc(Cl)cc2Cl)s1`, -95% (active); to `CN(C)c1nc(NCCNS(=O)(=O)c2ccc(C3=Nc4c(N)nc(N)nc4NC(c4ccc(C(F)(F)F)cc4)C3)cc2)nc(N2CCOCC2)n1` (stereo not given), 48.1%. As for `COc1cc(CNC(=O)C[C@H](C)CCC=C(C)C)ccc1OCc1cn(-c2ccc(Cl)cc2Cl)nn1`, the figure is 64.8%; as for `Cc1cccc(NCC(=O)N2CCN(c3ncnc4c3cnn4-c3ccccc3)CC2)c1`, 76.9%. Take `CS(=O)(=O)c1ccc(-n2nc(C(=O)NCc3ccccc3)cc2-c2ccc(Cl)cc2)cc1`: the growth was 80.8%. To `CN(CCSSCCN1CCOCC1)C(=O)Oc1cc2c(c3ccccc13)[C@H](CCl)CN2C(=O)c1cc2cc(OCCCN3CCC3)ccc2[nH]1` belongs -9.12% (active). As for `COc1cc(C2CC(c3ccc(Cl)cc3)=Nc3c(N)nc(N)nc3N2)ccc1Oc1nc(Nc2ccc(F)cc2)nc(N(C)C)n1` (stereo not given), the figure is 55.6%. `COc1ccc(-c2cc(C(=O)N=Nc3c(O)[nH]c4ccc(Cl)cc34)c3ccccc3n2)cc1OC`: the growth was 96.4%.

Turning to `CC1=NN(C2=NC(=O)C(CC(=O)Nc3ccccc3C(F)(F)F)S2)C(c2ccc(N(C)C)cc2)C1` (stereo not given), the growth is 46.5%. As for `COc1ccc(-c2nc3ccc(-c4nnc(SCc5ccccc5)o4)cc3[nH]2)cc1`, the figure is -66.3% (active); as for `S=C(Nc1ccc(OCc2nc3ccc(Cl)cc3[nH]2)cc1)NC1CCCCC1`, -80.6% (active); as for `Cc1cn(-c2cc(NC(=O)c3ccc(C)c(-n4cc(-c5cnc6cccnn56)nn4)c3)cc(C(F)(F)F)c2)cn1`, 85.9%. To `COc1cc(/C=C/C(=O)c2ccc(S(=O)(=O)NCCNc3nc(N(C)C)nc(N4CCOCC4)n3)cc2)cc(OC)c1OC` belongs -22% (active). As for `CCc1ccc(SC2c3cc(OC)ccc3Oc3nc(N)c(C#N)c(N)c32)cc1` (stereo not given), the growth was 1.31% (active).

The record behind these values is PubChem BioAssay (NCI).
